We go through 15 compounds from PubChem BioAssay.

Calls of active or inactive are those of the source. Unless noted, how the calls were made is not given here.

Assay [1] relates to Wnt5a (protein binding on small-molecule microarray). The assay is described as follows: Wnt5a binders on small-molecule microarray, primary screen, biophysical, 635/667 nm fluorescence (AID 1142).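 Further: fluorescence read at 667 nm with signal to noise per printed feature.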 To be noted: 635 nm fluorescence, higher = more signal.
Assay [2] is described as follows: cell viability in Huh7 cells, primary screen, cytotoxicity control for HCV replication inhibitor project, CellTiter-Glo luminescence, basal, 48 h (AID 1143).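 Further: Huh7 hepatoma cells carrying a hepatitis C replication reporter with no stimulus; test concentration not given here.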 To be noted: Huh7 HCV replicon, higher = more signal, called active from +8 up or from −8 down. Background: In ATP-based viability assays light output follows the ATP content of the culture.
Assay [3] is described as follows: P. aeruginosa biofilm formation inhibitors, primary screen, PAO1 strain, BacTiter-Glo luminescence, LB-PBS (AID 1144). As to conditions: 12 h, higher = more signal.
Assay [4] is described as follows: CREB reporter modulators without forskolin, primary screen, cell-based, PC12, CRE-LacZ reporter, unstimulated (AID 1145). As to conditions: no forskolin, luminescence, 4.5 h, higher = more signal, called active from +8 up or from −8 down.
The nature of assay [5]: CREB reporter modulators under forskolin, primary screen, cell-based, PC12, CRE-LacZ reporter, forskolin-stimulated (AID 1146).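 Further: PC12 cells with 6xCRE LacZ reporter stimulated by forskolin 10 µM; beta-galactosidase reporter signal reflecting CREB driven transcription.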 To be noted: luminescence, 4.5 h, higher = more signal, called active from +8 up or from −8 down.
In assay [6] the target is Streptavidin (Streptomyces avidinii) (UniProt P22629). The assay is described as follows: streptavidin binders on small-molecule microarray, primary screen, artefact control for SMM compound annotation, biophysical, 635/667 nm fluorescence (AID 1147).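 Further: signal reflects streptavidin binding to arrayed compounds as a control protein.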 As to conditions: streptavidin binding, higher = more signal.
The nature of assay [7]: small-molecule binders of probe aInhba, primary screen, biochemical, small-molecule microarray, 635/667 nm fluorescence (AID 1148).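 Further: score merges 667nm spot fluorescence with signal-to-noise for antibody binding to printed compounds.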 To be noted: higher = more signal.
Assay [8] addresses Torsin-1A (Homo sapiens) (UniProt O14656). In words: torsin A binders from cell lysate, primary screen, small-molecule microarray, wild-type, 635/667 nm (AID 1149). As to conditions: COS7 hTOR1A-WT lysate, 635 nm fluorescence, higher = more signal.
Assay [9] has the same target. The assay is described as follows: small-molecule binders of mutant TOR1A in lysate, primary screen, cell lysate, small-molecule microarray, COS7 lysate, 635/667 nm fluorescence (AID 1150).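 Further: score pools 667 nm emission and signal to noise measuring lysate protein binding.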 To be noted: COS7 hTOR1A mutant lysate, 635 nm fluorescence, higher = more signal.
For assay [10], the system named is Sonic hedgehog protein (Shh). In words: small-molecule binders of Shh protein, primary screen, biochemical, small-molecule microarray, 635/667 nm fluorescence (AID 1151).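 Further: Shh protein binding to compounds spotted on small-molecule microarray slides; score combines spot fluorescence intensity with signal-to-noise across triplicate slides.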 To be noted: small-molecule microarray binding, 635 nm fluorescence; higher = more signal.

Sequence of Streptavidin (Streptomyces avidinii) (P22629 whole entry, looked up): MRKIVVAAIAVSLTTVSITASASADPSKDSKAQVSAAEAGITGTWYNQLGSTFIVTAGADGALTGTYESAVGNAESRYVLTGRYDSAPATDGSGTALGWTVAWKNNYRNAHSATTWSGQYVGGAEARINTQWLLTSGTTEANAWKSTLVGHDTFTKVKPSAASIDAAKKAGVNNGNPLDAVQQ
Sequence of Torsin-1A (Homo sapiens) (O14656 whole entry, looked up): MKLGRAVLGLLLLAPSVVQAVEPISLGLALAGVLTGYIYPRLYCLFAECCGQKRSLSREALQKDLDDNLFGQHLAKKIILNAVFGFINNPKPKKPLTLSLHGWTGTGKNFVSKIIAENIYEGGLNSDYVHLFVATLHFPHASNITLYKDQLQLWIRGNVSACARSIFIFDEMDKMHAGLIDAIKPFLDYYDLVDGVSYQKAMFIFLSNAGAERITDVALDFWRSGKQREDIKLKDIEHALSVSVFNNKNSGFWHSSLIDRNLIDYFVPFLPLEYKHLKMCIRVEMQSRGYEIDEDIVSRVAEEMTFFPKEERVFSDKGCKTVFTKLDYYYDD

On to `C=CCC(OC(C)=O)[C@@H]1[C@@H](N(Cc2cccc3ccccc23)C(=O)c2ccc(C)cc2)c2cc(OCCCO)ccc2N1C(=O)Cc1ccc(OC)cc1` (stereo not given in full), for which the composite z-score in [1] was -0.0466; in assay [6], 0.547; in assay [7] it was -0.189; in assay [8] it was 0.291; in [9], 0.553; in [10], 0.562. Further, the z-score in assay [2] is -0.798 (inactive); in [3], -0.738 (inactive); in [4], -0.402 (inactive); in [5], -0.281 (inactive).

Consider `C=C(C(=O)CC[C@H](OC(C)=O)c1ccc(OCCO)cc1)C(C)C`, for which the composite z-score in assay [1] was 0.35; in [6], 0.934; in assay [7], -0.125; in [8], 0.612; in assay [9] it was 0.909; in assay [10], 2.13. The z-score in assay [2] was -8.04 (active); in [3], -0.28 (inactive); in [4], 1.63 (inactive); in assay [5], 0.655 (inactive).

`CN(C)CCCCNC(=O)[C@H]1C[C@H]2C(=O)N[C@@H](Cc3ccccc3)C(=O)N2[C@H]1c1ccc(O)cc1`: the composite z-score is 0.335 in [1]; 1.34 in assay [6]; -0.128 in assay [7]; 1.87 in assay [8]; 0.734 in assay [9]; 2.09 in assay [10]. Besides, the z-score in assay [2] is -2.14 (inactive); in assay [3] it was -1.49 (inactive); in [4], -1.9 (inactive); in assay [5], -0.32 (inactive).

Consider `O=C1OCCC/C=C\[C@H]2OC34C=CCN(Cn5nnc6ccccc65)C(=O)[C@H]3N(CCCCCO)C(=O)[C@@H]4C12` (stereo not given in full), for which the composite z-score in assay [1] was -0.883; in assay [6], -1.21; in [7] it was -0.0762; in assay [8], -2.35; in assay [9], -0.736; in [10], 0.436. For the same compound, the z-score in assay [2] was -0.19 (inactive); in assay [3] it was -0.477 (inactive); in [4], -0.35 (inactive); in assay [5] it was -0.26 (inactive).

In the case of `COCCOC(=O)N1C(=O)[C@@]2(c3cc(C#CCC(C(=O)OC)C(=O)OC)ccc31)[C@H](c1ccccc1OCCO)N1[C@H](c3ccccc3)[C@H](c3ccccc3)OC(=O)[C@H]1[C@@H]2C(=O)N1CCc2cc(OC)c(OC)cc2C1`, the composite z-score in assay [1] is -0.184; in assay [6], 0.226; in assay [7], -0.0774; in assay [8], 0.298; in assay [9] it was 0.619; in assay [10], 1.88. In addition, the z-score in [2] is -3.42 (inactive); in [3] it was -1.52 (inactive); in assay [4], -1.42 (inactive); in assay [5], -1.16 (inactive).

Turning to `O=C(CS)NCCCCCCNC(=O)[C@H]1C[C@H]2C(=O)N3CCC[C@H]3C(=O)N2[C@H]1c1cccc(OCCO)c1`, the composite z-score in assay [1] was 0.35; in assay [6], 0.359; in [7] it was -0.0917; in assay [8] it was 0.536; in [9] it was 1.31; in assay [10], 1.52. Moreover, the z-score in assay [2] is -0.521 (inactive); in assay [3] it was -0.357 (inactive); in assay [4], 0.549 (inactive); in [5], 0.581 (inactive).

As for `CC(C)Cc1ccc(CN2CC[C@@H](NS(=O)(=O)c3ccccc3)C2)cc1`, the composite z-score in assay [1] was -0.353; in assay [6], -0.369; in assay [7], -0.188; in assay [8] it was -0.957; in assay [9], -0.274; in [10], 1.45. The z-score is -5.08 (inactive) in assay [2], -0.721 (inactive) in assay [3], 0.224 (inactive) in assay [4] and -0.138 (inactive) in assay [5].

`CCCN1C(=O)[C@@]2(CCC(=O)OC(C)(C)C)N=C(c3ccc(OCCCO)cc3)O[C@H]2c2ccccc21`: the composite z-score in [1] is 0.399; in [6], 0.0808; in assay [7], 0.0319; in [8], -0.0821; in [9] it was 0.408; in assay [10], 1.5. In addition, the z-score was -4.47 (inactive) in assay [2], -1.36 (inactive) in assay [3], 1.46 (inactive) in assay [4] and -1.6 (inactive) in assay [5].

On to `C#CCN(C(/C=C/c1ccccc1)CO)C(C(=O)O)c1ccccc1` (stereo not given), for which the composite z-score is 0.0265 in [1]; 0.18 in assay [6]; 0.0391 in assay [7]; -0.407 in assay [8]; -0.959 in assay [9]; -0.514 in [10]. In addition, the z-score in assay [2] was -3.59 (inactive); in assay [3], 1.13 (inactive); in assay [4] it was -0.0487 (inactive); in assay [5], -0.53 (inactive).

As to `CC(C)C[C@@H]1NC(=O)[C@H]2C[C@@H](C(=O)NCCCCCNC(=O)CS)[C@@H](c3cccc(OCCO)c3)N2C1=O`, the composite z-score in assay [1] is 1.1; in assay [6], 0.024; in assay [7] it was -0.0112; in [8], 1.07; in [9], 0.867; in assay [10], 2.09. Moreover, the z-score in [2] was -1.07 (inactive); in assay [3], 0.644 (inactive); in [4], 0.289 (inactive); in assay [5], 0.0824 (inactive).

On to `CCCCCN1CC=CC23O[C@@H]4C=CCOC(=O)[C@@H]4[C@H]2C(=O)N(CCCO)[C@@H]3C1=O` (stereo not given in full), for which the composite z-score in [1] is -0.465; in assay [6], -0.866; in assay [7] it was -0.208; in assay [8], 2.03; in assay [9], 2.31; in [10], 1.25. Further, the z-score in assay [2] was -2.93 (inactive); in assay [3], -1.87 (inactive); in [4] it was -1.85 (inactive); in assay [5], -0.771 (inactive).

Regarding `C[N+](C)(C)CCCCCCNC(=O)[C@H]1C[C@H]2C(=O)N3CCC[C@H]3C(=O)N2[C@H]1c1ccc(O)cc1`, the composite z-score in assay [1] was -0.214; in [6] it was -0.715; in assay [7], 0.0184; in [8] it was 0.0048; in [9], 0.599; in assay [10] it was 1.92. Moreover, the z-score in [2] was -2.61 (inactive); in [3] it was -0.911 (inactive); in assay [4], -0.813 (inactive); in assay [5] it was -0.935 (inactive).

Turning to `CC(C)c1ccc(NN2C(C(O)c3cccc(O)c3)C=CC3C(=O)N(c4ccccc4)C(=O)C32)cc1` (stereo not given), the composite z-score in assay [1] stood at 0.125; in [6] it was 1.52; in assay [7], 0.0236; in assay [8], 0.77; in assay [9], 1.3; in assay [10] it was 0.671. The z-score in [2] is -0.392 (inactive); in [3], -0.406 (inactive); in [4] it was 1.39 (inactive); in [5] it was 1.67 (inactive).

Turning to `CCCCC(O)C1C=CC2C(=O)N(C3CCCCC3)C(=O)C2N1Nc1ccc(OC)cc1` (stereo not given), the composite z-score in [1] is 0.177; in assay [6], 1.54; in assay [7] it was 0.0785; in assay [8] it was 0.0983; in assay [9], -0.001; in [10], 0.342. For the same compound, the z-score is -0.527 (inactive) in [2], -1.47 (inactive) in assay [3], 0.276 (inactive) in [4] and 0.765 (inactive) in [5].

With `CCN(CC)c1ccc(N2CC=CC34O[C@@H]5C=CCCOC(=O)C5[C@H]3C(=O)N(CCCCCO)[C@@H]4C2=O)cc1` (stereo not given in full), the composite z-score in [1] is 0.0385; in assay [6] it was -0.45; in assay [7], 0.0173; in assay [8], 0.846; in [9] it was 0.307; in assay [10], 0.16. Moreover, the z-score was -0.484 (inactive) in [2], -0.947 (inactive) in assay [3], 0.593 (inactive) in assay [4] and -0.686 (inactive) in [5].
